Results reported in publication PMC4336329 (PLoS ONE, 2015).
Among all 310,000 compounds or so, about 14,000 (4.5%) showed an effect of 50% or more. The effect is printed as a negative number. The full list was thinned out, with strong results kept by preference.

What follows are molecules tested against human ether-à-go-go-related gene (hERG) potassium channel (human, UniProt Q12809) (assay: primary screen, population patch clamp on CHO cells stably expressing hERG; higher = less effect of the substance).
Sequence of human ether-à-go-go-related gene (hERG) potassium channel (Q12809 whole entry, looked up): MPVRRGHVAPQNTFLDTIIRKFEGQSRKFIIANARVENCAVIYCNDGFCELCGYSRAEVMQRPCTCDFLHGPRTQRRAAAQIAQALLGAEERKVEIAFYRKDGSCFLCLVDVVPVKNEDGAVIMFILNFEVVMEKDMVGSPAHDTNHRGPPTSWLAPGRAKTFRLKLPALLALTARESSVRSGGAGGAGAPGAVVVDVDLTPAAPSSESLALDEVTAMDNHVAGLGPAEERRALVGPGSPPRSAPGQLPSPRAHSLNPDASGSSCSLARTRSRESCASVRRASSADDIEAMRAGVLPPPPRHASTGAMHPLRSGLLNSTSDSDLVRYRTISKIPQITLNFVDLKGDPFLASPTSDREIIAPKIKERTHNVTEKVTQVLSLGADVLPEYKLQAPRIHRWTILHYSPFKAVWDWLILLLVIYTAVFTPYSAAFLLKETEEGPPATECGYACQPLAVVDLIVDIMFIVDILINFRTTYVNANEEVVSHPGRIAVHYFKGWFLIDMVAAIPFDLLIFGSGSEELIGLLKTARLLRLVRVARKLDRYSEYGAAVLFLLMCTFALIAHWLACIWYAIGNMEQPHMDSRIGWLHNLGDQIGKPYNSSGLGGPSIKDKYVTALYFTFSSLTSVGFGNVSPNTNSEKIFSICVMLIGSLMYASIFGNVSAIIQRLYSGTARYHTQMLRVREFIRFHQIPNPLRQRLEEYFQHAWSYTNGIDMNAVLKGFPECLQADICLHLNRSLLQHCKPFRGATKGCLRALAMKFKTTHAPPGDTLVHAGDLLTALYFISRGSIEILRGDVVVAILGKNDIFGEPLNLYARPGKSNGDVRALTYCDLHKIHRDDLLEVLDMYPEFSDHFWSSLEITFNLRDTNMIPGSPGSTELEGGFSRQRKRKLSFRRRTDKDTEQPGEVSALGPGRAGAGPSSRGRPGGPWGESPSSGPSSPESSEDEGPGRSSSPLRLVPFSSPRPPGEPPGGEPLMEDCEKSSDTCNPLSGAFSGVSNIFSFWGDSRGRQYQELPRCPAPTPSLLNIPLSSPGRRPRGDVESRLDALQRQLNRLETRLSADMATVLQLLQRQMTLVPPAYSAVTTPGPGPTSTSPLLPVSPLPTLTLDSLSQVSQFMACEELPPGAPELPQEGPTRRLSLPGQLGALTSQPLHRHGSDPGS
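Further: peak tail current of the secondary pulse compared with the same well before compound.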

Which “hERG current change (%, negative = inhibition) at 10uM” value does the source give for `COc1ccccc1C(=O)NNc1ncc(C)s1.Cl` here?
Its value is -0.745%.

Which “hERG current change (%, negative = inhibition) at 10uM” value does the source give for `COC(=O)C1=C(O)/C(=C\c2ccc(OCC(=O)Nc3ccccc3OC)cc2)N=C1C` here?
The value was 0.751%.

With `CCCCOC(=O)C(C#N)c1nc2ccccc2nc1N1CCOCC1` (centres unmarked) as the molecule, how does the “hERG current change (%, negative = inhibition) at 10uM” value read?
Its value is -12.8%.

How did the “hERG current change (%, negative = inhibition) at 10uM” value turn out when `Cc1ccc(Cn2cc(/C=C/C(=O)O)c(-c3ccccc3)n2)cc1` was run?
The value was 6.77%.

With `Cc1cccn2c(=O)c3cc(S(=O)(=O)c4ccc(F)cc4)c(=N)n(Cc4ccco4)c3nc12` as the molecule, how does the “hERG current change (%, negative = inhibition) at 10uM” value read?
Its value is -34.8%.

With `CCN(CC)CCNCc1cc(Cl)ccc1OCc1ccccc1F.Cl` as the molecule, how does the “hERG current change (%, negative = inhibition) at 10uM” value read?
Its value is -72.8%.

`Cc1ccc(/C=C/C(=O)NC2CCS(=O)(=O)C2)cc1` (centres unmarked) was tested. Which “hERG current change (%, negative = inhibition) at 10uM” value did it give?
Its value is 20.6%.

`O=C(Cn1nnc(-c2ccccc2NC(=O)c2ccccc2)n1)Nc1ccc2c(c1)OCCO2` was tested. Which “hERG current change (%, negative = inhibition) at 10uM” value did it give?
The value was 1.49%.

How did the “hERG current change (%, negative = inhibition) at 10uM” value turn out when `Cc1cc2nc(C3CCN(Cc4nnnn4Cc4ccccc4)CC3)[nH]c2cc1C` was run?
The value was -52.3%.

Which “hERG current change (%, negative = inhibition) at 10uM” value does the source give for `O=C(O)C1=C[C@H](c2ccc(Br)cc2)C[C@H](OCc2ccc(CO)cc2)O1` here?
The value was 15.1%.

How did the “hERG current change (%, negative = inhibition) at 10uM” value turn out when `CN1CCN(CCCNC(=O)c2ccc(CSCc3cccc(Cl)c3)o2)CC1` was run?
The value was -40.2%.

For `CCOCCCNC(=O)c1cc(-c2cccnc2)nc2ccc(S(=O)(=O)N3CCC(C)CC3)cc12`, which “hERG current change (%, negative = inhibition) at 10uM” value is on record?
Its value is 12.9%.

For `CCC(=O)N1CCCc2cc(S(=O)(=O)N3CCN(c4ccccc4F)CC3)ccc21`, which “hERG current change (%, negative = inhibition) at 10uM” value is on record?
Its value is -23.7%.

Which “hERG current change (%, negative = inhibition) at 10uM” value does the source give for `COCCCNC(=O)c1ccc(N(C)S(=O)(=O)c2ccc(OC)cc2)cc1` here?
The value was -20.6%.

How did the “hERG current change (%, negative = inhibition) at 10uM” value turn out when `CCCCCNC(=O)Cc1ccc(S(=O)(=O)N2CCOCC2)s1` was run?
The value was -5.94%.

Which “hERG current change (%, negative = inhibition) at 10uM” value does the source give for `CCN(CC(=O)NCCc1ccc(S(N)(=O)=O)cc1)Cc1nc2cc(OC)c(OC)cc2c(=O)[nH]1` here?
The value was 0.804%.

`O=C(CN1CCN(S(=O)(=O)c2ccc(F)cc2)CC1)NC1CCCC1` was tested. Which “hERG current change (%, negative = inhibition) at 10uM” value did it give?
Its value is -8.45%.

`CC(=O)N1CCN(C(=O)CCc2nc3sc4c(c3c(=O)[nH]2)CCCC4)CC1` was tested. Which “hERG current change (%, negative = inhibition) at 10uM” value did it give?
The value was 5.61%.

`COc1ccc(OC)c2[nH]c(=O)c(CCNC(=O)C(=O)c3c(C)[nH]c4ccccc34)cc12` was tested. Which “hERG current change (%, negative = inhibition) at 10uM” value did it give?
The value was -1.04%.

Which “hERG current change (%, negative = inhibition) at 10uM” value does the source give for `COc1ccc(Br)cc1S(=O)(=O)N(CC(=O)N1CCOCC1)c1ccccc1` here?
The value was -47%.

With `CCOCCCN(C)C1CCN(C(=O)c2oc3ccccc3c2NC(=O)COc2cccc(C)c2)CC1` as the molecule, how does the “hERG current change (%, negative = inhibition) at 10uM” value read?
The value was -82.2%.

With `C=CCNC(=O)c1ccccc1NS(=O)(=O)c1ccc(SC)cc1` as the molecule, how does the “hERG current change (%, negative = inhibition) at 10uM” value read?
Its value is -6.5%.

With `CCOC(=O)c1sc2nc(C)nc(N3CCN(c4ncccn4)CC3)c2c1C` as the molecule, how does the “hERG current change (%, negative = inhibition) at 10uM” value read?
Its value is 1.82%.

With `OCC1(CCCc2ccccc2)CCN(Cc2ccc(F)cc2)CC1` as the molecule, how does the “hERG current change (%, negative = inhibition) at 10uM” value read?
The value was -72.9%.

Which “hERG current change (%, negative = inhibition) at 10uM” value does the source give for `Cc1nc2cc(C(F)(F)F)ccc2n1C1CCN(Cc2nnnn2CCc2ccccc2)CC1` here?
The value was -68.4%.

For `CCOc1cc(/C=N/NS(=O)(=O)c2ccccc2)ccc1OS(=O)(=O)c1ccc(C)cc1`, which “hERG current change (%, negative = inhibition) at 10uM” value is on record?
The value was 2.1%.

`O=C(NCC1CCCO1)c1cnn2c1NC(c1ccccc1)CC2C(F)(F)F` (centres unmarked) was tested. Which “hERG current change (%, negative = inhibition) at 10uM” value did it give?
Its value is 1.68%.

How did the “hERG current change (%, negative = inhibition) at 10uM” value turn out when `CN(CC(=O)Nc1ccc(F)cc1)C(=O)c1cc([N+](=O)[O-])ccc1N1CCOCC1` was run?
Its value is -24.9%.

Which “hERG current change (%, negative = inhibition) at 10uM” value does the source give for `Cc1ccc(C2CC(=O)Nc3c2ccc2ccccc32)cc1[N+](=O)[O-]` (centres unmarked) here?
The value was 6.65%.

For `CC(=O)Nc1ccc(S(=O)(=O)NC(C)C(=O)NCCc2ccc(F)cc2)cc1` (centres unmarked), which “hERG current change (%, negative = inhibition) at 10uM” value is on record?
The value was 11.3%.

How did the “hERG current change (%, negative = inhibition) at 10uM” value turn out when `Cc1ccc(-c2[nH]nc3c2C(c2cccnc2)C(C#N)=C(N)O3)cc1` (centres unmarked) was run?
The value was -7.46%.

With `CCC(=O)c1ccc(OCC(O)CN2CCN(C(c3ccccc3)c3ccccc3)CC2)cc1` (centres unmarked) as the molecule, how does the “hERG current change (%, negative = inhibition) at 10uM” value read?
The value was -67.2%.

`Clc1ccc(-[n+]2c(-c3cccc(Br)c3)[nH]c3nc4ccccc4nc32)cc1` was tested. Which “hERG current change (%, negative = inhibition) at 10uM” value did it give?
Its value is 13.5%.

For `COCCn1c(SCC(=O)Nc2c(C)n(C)n(-c3ccccc3)c2=O)nc2ccccc2c1=O`, which “hERG current change (%, negative = inhibition) at 10uM” value is on record?
Its value is -19.6%.

How did the “hERG current change (%, negative = inhibition) at 10uM” value turn out when `CCCCC(=O)N1CCN(c2nc3ccc(Br)cc3s2)CC1` was run?
Its value is -69.4%.

`CC(=O)Nc1ccc(C=C(C(C)=O)C(C)=O)cc1` was tested. Which “hERG current change (%, negative = inhibition) at 10uM” value did it give?
The value was 2.2%.

With `O=C(/C=C/c1cccs1)N1CCN(Cc2ccc3c(c2)OCO3)CC1` as the molecule, how does the “hERG current change (%, negative = inhibition) at 10uM” value read?
The value was -47.9%.

How did the “hERG current change (%, negative = inhibition) at 10uM” value turn out when `O=C(/C=C/c1ccc([N+](=O)[O-])cc1)N1CCN(Cc2ccccc2)CC1` was run?
The value was -66.8%.

With `OCCN(Cc1ccccc1)Cc1ccc(Cl)cc1Cl` as the molecule, how does the “hERG current change (%, negative = inhibition) at 10uM” value read?
The value was -14%.

How did the “hERG current change (%, negative = inhibition) at 10uM” value turn out when `CC(=O)Nc1ccc2c(c1)nc(CN1CCCC1)n2C` was run?
Its value is -7.28%.

How did the “hERG current change (%, negative = inhibition) at 10uM” value turn out when `O=C(CCCCCn1c(=S)[nH]c2ccc(N3CCOCC3)cc2c1=O)NCc1ccccc1Cl` was run?
Its value is 4.65%.

For `O=C(Nc1ccc(Cl)cc1)[C@@H]1[C@@H]2C(=O)N(c3cccc(F)c3)C(=O)[C@@H]2[C@H]2C=CC=NN21`, which “hERG current change (%, negative = inhibition) at 10uM” value is on record?
The value was -9.36%.

How did the “hERG current change (%, negative = inhibition) at 10uM” value turn out when `O=C(c1cc(-c2ccncc2)nc2ccc(Br)cc12)N1CCN(Cc2ccc3c(c2)OCO3)CC1` was run?
Its value is -56.5%.

With `COc1ccccc1OCc1ccc(C(=O)N2CCCCC2)o1` as the molecule, how does the “hERG current change (%, negative = inhibition) at 10uM” value read?
The value was 2.22%.

For `COc1ccc(C(=O)OCC(=O)Nc2c(C)n(C)n(-c3ccccc3)c2=O)cc1OC`, which “hERG current change (%, negative = inhibition) at 10uM” value is on record?
The value was 16.5%.

Which “hERG current change (%, negative = inhibition) at 10uM” value does the source give for `CCOC(=O)CCNC(=O)N1CCC(CCOc2ccccc2)(C(=O)OCC)CC1` here?
Its value is -16.1%.

With `CCOC(=O)c1nnn2c1nc(N1CCOCC1)c1ccccc12` as the molecule, how does the “hERG current change (%, negative = inhibition) at 10uM” value read?
The value was -20.4%.

`C#CCSc1nnnn1-c1cccc(Cl)c1` was tested. Which “hERG current change (%, negative = inhibition) at 10uM” value did it give?
Its value is -9.19%.

For `Cc1cccn2c(=O)c3cc(C(=O)NCCc4ccccc4)c(=N)n(Cc4ccco4)c3nc12`, which “hERG current change (%, negative = inhibition) at 10uM” value is on record?
The value was -74%.

With `COc1cc(Cl)c(CN2CCC(CO)(CCOc3ccccc3)CC2)cc1OC` as the molecule, how does the “hERG current change (%, negative = inhibition) at 10uM” value read?
Its value is -80.7%.

For `CCN1C(=O)[C@H]2[C@@H](c3ccc(Cl)cc3)N3C(=O)CN(CCOC)C(=O)[C@@]3(C)[C@H]2C1=O`, which “hERG current change (%, negative = inhibition) at 10uM” value is on record?
Its value is 3.18%.

For `CCCCn1c(N)c(N(CC(C)C)C(=O)CN2C(=O)c3ccccc3C2=O)c(=O)[nH]c1=O`, which “hERG current change (%, negative = inhibition) at 10uM” value is on record?
Its value is -7.79%.

For `O=C(Nc1ccc(CN2CCCCC2)cc1)Nc1ccccc1Cl`, which “hERG current change (%, negative = inhibition) at 10uM” value is on record?
The value was -59%.
